Values joined by “and” are separate entries in the source; they are usually repeats but may differ in a detail not shown here. Identical values can stand only once. Inconclusive results are not listed. Some compounds were tested as several samples or in several runs, with calls that do not always agree. Active and inactive are the calls of the source. Calls come from the whole dose curve; as a rule, active = well fitted inhibition curve with a large enough effect; inconclusive = small, poorly fitted or top-dose-only effect; inactive = flat fitted curve, though single readings scatter. Where a SMILES comes first, the peptide text is derived from it. Bridges are numbered along the chain shown (N, C = ends). [ ]: non-standard residue; d: D form. The star is where a group is joined. X1 = CCC(C)C(N)C1=NC(C(=O)*)CS1; dOrn = NCCC[C@@H](N)C(=O)O
Legend:
[1] = test system: CRL-7250; assay: Cytotoxic Profiling of Annotated Libraries Using Quantitative High-Throughput Screening (AID 1296008); conditions: Five cell lines viability, CellTiter-Glo ATP luminescence, 48-72 h; max response: active compounds read low; note: potency is the fitted concentration of half-maximal effect; for max response: % is set by controls: 0 for no effect and ±100 for the full control effect
Outline: (§1)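 Cytotoxicity was measured as CellTiter-Glo ATP luminescence, read after 10 min at room temperature. Compound treatment of the cells lasted 48 or 72 hr at 37 degrees Celsius in a qHTS format.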

[2] = test system: HEK293; assay: as above; conditions: Five cell lines viability, CellTiter-Glo ATP luminescence, 48-72 h; max response: active compounds read low
Outline: as §1

[3] = test system: HaCat; assay: as above; conditions: Five cell lines viability, CellTiter-Glo ATP luminescence, 48-72 h; max response: active compounds read low
Outline: as §1

[4] = test system: KB-3-1; assay: as above; conditions: Five cell lines viability, CellTiter-Glo ATP luminescence, 48-72 h; max response: active compounds read low
Outline: as §1

[5] = test system: NIH3T3; assay: as above; conditions: Five cell lines viability, CellTiter-Glo ATP luminescence, 48-72 h; max response: active compounds read low
Outline: as §1

[6] = test system: HACAT; assay: qHTS assay to identify novel small-molecules to repurpose for Merkel cell carcinoma treatment (AID 1296009); conditions: MCC and control cell lines, CellTiter-Glo viability, 72 h; at 44.8 µM (top of the series) unless noted
Outline: (§2)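 72 hr, 37 degree celsius; NPC 8-pt / MIPE 11-pt dose response; compound pinned in DMSO; CellTiter-Glo, 10 min RT, luminescence; normalized to no-cell and DMSO controls.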

[7] = test system: HEK293T; assay: as above; conditions: MCC and control cell lines, CellTiter-Glo viability, 72 h; series mostly up to 44.8 µM
Outline: as §2
Note: nearly all actives have a fitted effect of over 60% in size.

Cc1nc2c(-c3cnc(N)nc3)nc(N3CCOCC3)nc2n1C(C)C
active: Potency [1] 291 nM and 7.4 nM | Potency [2] 326 nM and 23.4 nM | Potency [3] 2.06 µM and 132 nM | Potency [4] 0.461 µM | Potency [5] 1.16 µM and 234 nM

CN1Cc2c(N)cccc2C(c2ccccc2)C1 (configuration not stated)
inactive: max response [1] -1.42% | max response [2] 3.6% | max response [3] -17.5% | max response [4] -2.79% | outcome [5]

CN(C)c1cccc(-c2c3c(=O)n(-c4ccccc4Cl)[nH]c3cc(=O)n2C)c1
inactive: max response [1] 3.76% | outcome [2] | outcome [3] | max response [4] 5.47% | max response [5] -12.2% | outcome [5] | outcome [6] | Potency [7]
active: Potency [2] 5.88 µM | Potency [3] 14.8 µM

CC1=C2C(=O)O[C@@H](c3ccoc3)[C@]2(C)CCC1
inactive: max response [1] -4.96% | outcome [1] | max response [2] -8.51% and 3.13% | max response [3] 0.193% | max response [4] 4.53% | outcome [4] | max response [5] 0.635% and 0.0895%

COc1cc(N2CCC(O)CC2)ccc1Nc1cc(Nc2ccccc2S(=O)(=O)C(C)C)c2cc[nH]c2n1
inactive: max response [1] -7.16%
active: Potency [1] 33.1 µM | Potency [2] 12.8 µM and 11.7 µM | Potency [3] 8.31 µM | Potency [4] 14.3 µM | Potency [5] 4.67 µM

CO/N=C(/C(=O)N[C@@H]1C(=O)N2C(C(=O)O)=C(CSC(=O)c3ccco3)CS[C@H]12)c1csc(N)n1
inactive: max response [1] -7.13% and 1.26% | max response [2] 3.45% and -9.59% | max response [3] 4.84% | outcome [3] inactive; activator | max response [5] 0.301% and -3.25% | outcome [6] inactive; activator

NS(=O)(=O)NCCNc1nonc1C(=Nc1ccc(F)c(Br)c1)NO
inactive: max response [1] 3.38% and -8.95% | max response [2] -61.6% | outcome [2] | max response [3] -46.4% | outcome [3] | max response [4] 4.58% and 8.99% | max response [5] -8.59% and -38.3% | outcome [5] | outcome [6] | Potency [7]

NCc1ccc(OCCCc2sc(-c3ccc4c(c3)/C(=N/Nc3nc5ccccc5s3)CCC4)nc2C(=O)O)cc1
active: Potency [2] 2.95 µM | Potency [3] 3.71 µM
inactive: max response [1] -14.2% | max response [3] 0.629% | max response [4] -25.7% | max response [5] -6.71%

Nc1ccn([C@@H]2C(F)=C(CO)[C@@H](O)[C@H]2O)c(=O)n1
active: Potency [2] 920 nM and 933 nM | Potency [3] 18.4 µM | Potency [4] 9.2 µM | Potency [5] 4.61 µM and 3.71 µM
inactive: max response [1] -25.3%

NC1CCC(N[C@@H]2C[C@H]2c2ccccc2)CC1 (some centres not stated)
inactive: max response [1] 1.1% | outcome [1] | max response [2] -15.5% and -3.29% | max response [3] -1.71% | outcome [3] | outcome [4] | max response [5] 3.03% | outcome [5] | outcome [6]

CCOc1ccc(-c2ccc(Cn3c(CC(C)(C)C(=O)O)c(SC(C)(C)C)c4cc(OCc5ccc(C)cn5)ccc43)cc2)cn1
inactive: max response [1] -21.1% and -6.16% | max response [2] -15.3% | outcome [2] | max response [3] -15.9% and -11.2% | max response [4] -5.24% | outcome [4] | max response [5] -6.34% | Potency [7]

COc1c(C)c(C(=O)c2ccc(N)c(C(=O)O)c2)n2ccccc12
inactive: max response [1] -6.91% | max response [2] -16.3% | max response [3] -0.372% | outcome [3] | max response [4] 4.57% and 7.45% | outcome [6]

COc1cc(N2CCC(N(C)C)CC2)ccc1Nc1ncc(Cl)c(Nc2ccccc2P(C)(C)=O)n1
active: Potency [1] 2.91 µM and 1.48 µM | Potency [2] 5.17 µM and 1.86 µM | Potency [3] 1.84 µM and 2.34 µM | Potency [4] 4.11 µM | Potency [5] 2.06 µM

N[C@H]1C[C@H]1c1ccc(-c2cccc(O)c2)cc1
inactive: max response [1] 0.175% and -10.6% | max response [2] -29.8% and -17.5% | max response [3] -1.19% | outcome [3] | outcome [4] | max response [5] -6.35% | outcome [5] | outcome [6]

C#C[C@]1(O)CC[C@H]2[C@@H]3CCC4=C/C(=N/O)CC[C@@H]4[C@H]3CC[C@@]21CC
inactive: max response [1] 4.4% | max response [2] -0.147% | max response [3] -21.3% | max response [4] -19.2% and -21.5% | outcome [5]

CC(C)N(C[C@H]1O[C@@H](n2cnc3c(N)ncnc32)[C@H](O)[C@@H]1O)C1CC(CCc2nc3ccc(C(C)(C)C)cc3[nH]2)C1 (some centres not stated)
inactive: max response [1] -0.229% | outcome [1] | max response [3] 3.92% | outcome [3] | max response [4] 5.25% | max response [5] -7.24% and -17.7% | outcome [6]
active: Potency [2] 7.41 µM

N#Cc1ccnc(N2C(=O)CC[C@H]2C(=O)N(c2cncc(F)c2)[C@H](C(=O)NC2CC(F)(F)C2)c2ccccc2Cl)c1
inactive: max response [1] -10.6% | max response [2] -9.11% | max response [3] -27% | max response [4] 1.75% | max response [5] -4.58%
active: Potency [2] 3.31 µM | Potency [3] 23.4 µM

CN(NC(=O)CC(=O)NN(C)C(=S)c1ccccc1)C(=S)c1ccccc1
inactive: outcome [3] | outcome [6]
active: Potency [1] 0.066 µM | Potency [2] 11.6 nM and 13.2 nM | Potency [4] 0.0366 µM | Potency [5] 51.7 nM and 26.3 nM

CNC(=O)c1ccc(Nc2ncc(C(F)(F)F)c(NCc3nccnc3N(C)S(C)(=O)=O)n2)cc1
active: Potency [1] 4.17 µM | Potency [2] 5.17 µM | Potency [3] 7.31 µM and 2.95 µM | Potency [4] 11.6 µM | Potency [5] 14.6 µM and 3.71 µM

CC(C)Nc1cc(-c2c[nH]c(C(=O)N[C@H](CO)c3cccc(Cl)c3)c2)c(Cl)cn1
inactive: max response [1] -4.72% | max response [2] -74.1%
active: Potency [2] 26.3 µM | Potency [3] 2.59 µM and 14.8 µM

O=C(O)C[C@H](O)C[C@H](O)/C=C/c1c(C2CC2)nc2ccccc2c1-c1ccc(F)cc1
active: Potency [1] 0.731 µM | Potency [2] 5.8 µM | Potency [3] 7.31 µM | Potency [4] 4.61 µM | Potency [5] 14.6 µM

CCC(C)C(N)C1=NC(C(=O)N[C@@H](CC(C)C)C(=O)N[C@H](CCC(=O)O)C(=O)N[C@H](C(=O)N[C@H]2CCCCNC(=O)[C@H](CC(N)=O)NC(=O)[C@@H](CC(=O)O)NC(=O)[C@H](Cc3cnc[nH]3)NC(=O)[C@@H](Cc3ccccc3)NC(=O)[C@H]([C@@H](C)CC)NC(=O)[C@@H](CCCN)NC2=O)[C@@H](C)CC)CS1 (some centres not stated) (X1-L[dE]IK[dOrn]I[dF]H[dD]N; lactam 4-C)
inactive: max response [1] 2.99% and -28% | max response [2] -1.63% and -10.3% | outcome [3] | max response [4] 8.49% | outcome [4] | max response [5] 2.78% | outcome [6] inactive [at 17.4 µM]

O=C(Nc1cccnn1)N1CCC(=Cc2cccc(Oc3ccc(C(F)(F)F)cn3)c2)CC1
active: Potency [2] 8.2 µM and 13.2 µM
inactive: max response [1] -4.32% | max response [3] -13.4% | outcome [3] | max response [5] -5.09% and -8.67% | outcome [6]

CCC(=O)NS(=O)(=O)c1ccc(-c2c(-c3ccccc3)noc2C)cc1
inactive: outcome [1] | outcome [2] | max response [3] -10.3% | max response [4] -21.2% | outcome [4] | outcome [5] | Potency [7]

NS(=O)(=O)OC[C@@H]1C[C@@H](n2ccc3c(N[C@H]4CCc5ccccc54)ncnc32)C[C@@H]1O
active: Potency [1] 1.3 µM and 651 nM | Potency [2] 291 nM and 366 nM | Potency [3] 5.17 µM

O=C(C1CC1)N1CC[C@@H](Cc2n[nH]c(=O)n2-c2ccc(-c3ccc4occc4c3)cc2)C1
inactive: max response [1] -4.78% and -21.6% | outcome [2] | max response [3] -2.96% | outcome [3] | outcome [4] | max response [5] -10.7% | outcome [6] inactive [at 17.4 µM] | Potency [7]

CC(=O)c1cnc2ccc(-c3cc(Cl)c(O)c(Cl)c3)nc2c1NC1CCC(CN(C)C)CC1 (configuration not stated)
active: Potency [1] 166 nM and 1.19 µM | Potency [2] 52.4 nM and 237 nM | Potency [3] 0.0331 µM | Potency [4] 0.075 µM | Potency [5] 93.3 nM and 299 nM
